Compound activity deposited in PubChem by National Center for Advancing Translational Sciences (NCATS).
Hits are enriched below; roughly 10% of the tested compounds scored in any of these assays.
VDR inh – inhibitors of human vitamin D receptor | P11473 | VDR-SRC2-3 peptide fluorescence polarization, 2 h | Potency, µM, for the others: max response, negative = inhibition, usual class: inhibitors | 400,000 tested, 0.93% active | AID 504847; note: potency is the fitted concentration of half-maximal effect
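VDR–SRC2-3 interaction, FP format. Cmpds 23 nl via pintool, brief spin, 2 h ambient incubation.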
Sfp PPTase inh – inhibitors of Bacillus subtilis Sfp phosphopantetheinyl transferase; AID 1490; Q9F4F7; 310,000 tested, 3.5% active; Biochemical Sfp PPTase activity, qHTS; Potency, µM, without a hit: largest response in the series, negative = inhibition, usual class: inhibitors;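 note: the enzyme is Sfp with the accession as filed and its product quenches rhodamine fluorescence; potency is the fitted concentration of half-maximal effect; 0% = enzyme reaction without inhibitor and -100% = no enzyme wells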
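After 15 min at room temperature with compound, 15 nM Sfp received 5 uM rhodamine-CoA plus 12.5 uM BHQ-2-ybbR (50 mM Hepes pH 7.6, 10 mM MgCl2). Rate came from the fluorescence difference over 30 min, ex 525/em 598 nm.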
G9a inh – inhibitors of human histone lysine methyltransferase G9a; Potency, µM (top dose mostly 102 µM), for inactives: at the top dose activity, negative = inhibition, actives largely listed as inhibitors; G9a H3K9 monomethylation, AlphaScreen, 2 h; Q96KQ7; AID 504332; 350,000 tested, 8.8% active; note: potency is the fitted concentration of half-maximal effect; nearly all actives have a fitted effect of over 75% in size
Target sequence (Q96KQ7 913-1193 limits assumed): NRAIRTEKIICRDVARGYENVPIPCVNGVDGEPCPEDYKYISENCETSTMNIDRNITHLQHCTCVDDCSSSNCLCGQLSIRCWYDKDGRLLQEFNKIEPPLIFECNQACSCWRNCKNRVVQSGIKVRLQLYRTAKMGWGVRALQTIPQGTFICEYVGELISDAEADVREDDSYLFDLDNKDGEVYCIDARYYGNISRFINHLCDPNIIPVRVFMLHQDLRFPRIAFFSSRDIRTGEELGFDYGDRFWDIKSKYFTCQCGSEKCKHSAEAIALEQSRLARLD
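Compounds were preincubated with 20 nM G9a for 15 min, after which biotinylated H3K9 peptide (500 nM) and SAM (20 uM) started a 2 h room-temperature reaction. Monomethylated product was quantified by antibody-based AlphaScreen chemiluminescence.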
CCT chaperon mod – modulators of cytosolic chaperonin (CCT/TRiC) activity. AID 651819. purified chaperonin ATPase assay, HTRF ADP detection, 30 min. 360,000 tested, 0.3% active. activity change, % (concentration not given with the values), hits read low; in the data active = activity change below about -30%
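TRiC (40 or 20 nM final, by batch activity) in 30 mM Tris pH 7.4, 100 mM KCl, 5 mM MgCl2, 1 mM DTT was treated with compound at 76 uM single dose, then 10 uM ATP, 30 min at 37 °C. ADP was read by HTRF Transcreener.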
Mm-Cpn inhibitor – M. maripaludis TRiC chaperonin inhibition | 330,000 tested, 0.031% active | purified Mm-Cpn ATPase, ADP Transcreener TR-FRET | Potency, µM (top dose mostly 76.9 µM), without a hit: top-dose activity, negative = inhibition, actives largely listed as inhibitors | AID 504842; note: potency is the fitted concentration of half-maximal effect; nearly all actives have a fitted effect of over 80% in size
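Quantitative HTS used 25 nM Mm-CPN and 10 uM ATP in magnesium/KCl Tris buffer, pH 7.4, with 1 mM DTT. Hydrolysis ran 30 min at 37°C; ADP was read by HTRF.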
PLK1 PBD block – blocks phosphopeptide binding to human PLK1 polo-box domain | P53350 | Plk1 PBD binding of FITC phosphopeptide, fluorescence polarization | Potency, µM, for inactives: max response, negative = inhibition, most hits filed as inhibitors | 360,000 tested, 2.8% active; note: potency is the fitted concentration of half-maximal effect; series mostly up to about 57 µM; nearly all actives have a fitted effect of over 65% in size
Active calls of the source: *; ? = inconclusive; / = no result given; ! = not active in a repeat; [ ] = remark or other dose. Unless noted, calls come from the whole dose curve; as a rule, active = well fitted curve in the direction sought with a large enough effect; inconclusive = small, poorly fitted or top-dose-only effect, or another doubt; inactive = no such curve, though single readings can be large; an effect the other way counts as inactive or inconclusive. Unless noted, % is set by controls: 0 for no effect and ±100 for the full control effect.

SMILES	VDR inh	Sfp PPTase inh	G9a inh	CCT chaperon mod	Mm-Cpn inhibitor	PLK1 PBD block
CCOC(=O)CC(=O)CSc1nc(-c2ccccc2)cc(-c2ccccc2)c1C#N	-15%	-11%	31%	-6	-26%	-10%
COc1cccc(NS(=O)(=O)c2cc(C)ccc2OC)c1	?	6%	-24%[59 µM]	0	2%	8.4µM*
O=C(CCCSc1nc2ccccc2s1)NCc1ccco1	-21%	-8%	79µM*	0	1%	-8%
COc1ccc(C(=O)Nc2ccccc2C(=O)OCc2cc(=O)n3c4c(sc3n2)CCCC4)cc1	-2%	/	21%[59 µM]	/	/	/
CCOC(=O)c1c(C)[nH]c(C)c1S(=O)(=O)N1CCN(c2cccc(C(F)(F)F)c2)CC1	-11%	/	?	/	/	/
CCCOc1ccc(-c2cccc(NS(=O)(=O)c3cccs3)c2)nn1	9%	/	3%[59 µM]	/	/	/
CCOc1cc(C(=O)Nc2cc3c(cc2N2CCCC2)n(C)c(=O)n3C)cc(OCC)c1OCC	15%	-12%	/	2	1%	-3%
CCn1c(-c2sc(-c3ccccc3)nc2C)n[nH]c1=S	-11%	-20%	-128%[59 µM]	-3	1%	-22%
Cc1ccc(C(=O)N/C(=C\c2ccc(-c3ccccc3[N+](=O)[O-])o2)C(=O)NCCCN2CCOCC2)cc1	?	?	45µM*	1	0%	27µM*
CC(C)NC[C@@H](O)COc1ccc(COCCOC(C)C)cc1	5%	21%	6%[21.5 µM]	/	/	/
Cn1cccc1C(=O)N1CCC2(CC1)CCN(c1ccncc1)CC2	-1%	22%	-1%[12.7 µM]	/	/	/
Cn1cnc([N+](=O)[O-])c1Nc1ccc(O)cc1	-6%	?	25µM*	-1	0%	2%
CS(=O)(=O)c1cccc(-c2nnc(NC(=O)CCS(=O)(=O)c3ccccc3)o2)c1	1%	/	32µM*	1	-6%	2%
NC1=NC(=O)C(Cc2ccc(F)cc2)S1 (stereo unspecified)	-15%	6%	/	1	-1%	24µM*
CCc1ccc(NC(=O)CN(C)S(=O)(=O)c2ccc3c(c2)c(=O)n(C)c(=O)n3C)cc1	-8%	/	-4%[59 µM]	/	/	/
COc1ccc(S(=O)(=O)N(CC(=O)Nc2cccnc2)c2ccc(C)cc2)cc1OC	-13%	/	-18%[59 µM]	/	/	/
O=C(N[C@@H](Cc1ccccc1)c1nc2ccccc2[nH]1)c1cc([N+](=O)[O-])ccc1Cl	?	2%	10µM*	-5	-4%	-5%
COc1ccc(C2C=C(c3cccs3)Nc3nc(CCCO)nn32)cc1 (stereo unspecified)	/	16µM*	40µM*	/	-9%	/
CCCCNC(=O)CCC(=O)NNc1nc2ccccc2c2nc(C)nn12	-3%	24%	25µM*!	-2	0%	-23%
CCOC(=O)c1sc2nc3c(SCCC(=O)O)cc(C(=O)c4cc(OC)ccc4O)cn3c(=O)c2c1C	-4%	-22%	11µM*	1	0%	?
O=c1c(/C=N/N2CCOCC2)c(C(F)(F)F)[nH]n1-c1ccccc1	-22%	-9%	40µM*	-2	0%	0%
O=C(Cc1sc(-c2ccccc2)nc1-c1ccccc1)Nc1ccc(Cl)cc1	-5%	9%	8%[59 µM]	1	-13%	-2%
COc1cc(C2C(C#N)=C(SC)NC3=C2C(=O)CCC3)ccc1O (stereo unspecified)	0%	10%	?	-1	2%	1%
O=c1c(-c2ccccc2)nc2cnc(N3CCNCC3)nc2n1-c1ccccc1	?	-8%	1%[0.501 µM]	/	/	/
CN(C)C(=O)c1ccc(-c2nc(Nc3ccccc3)c3ccccc3n2)cc1	40µM*	-7%	2%[0.501 µM]	/	/	/
SMILES	VDR inh	Sfp PPTase inh	G9a inh	CCT chaperon mod	Mm-Cpn inhibitor	PLK1 PBD block
COC(=O)C1=C(C)N(CC(C)C)C(=O)C1	9%	-10%	40µM*	1	-2%	1%
Cc1ccc(Cl)cc1NC(=O)CSc1nc2ccccc2c2nc(-c3ccccc3)nn12	0%	/	10%[59 µM]	/	/	/
COc1ccc(C2/C(=C(/O)c3ccccc3)C(=O)C(=O)N2CCN2CCOCC2)c(OC)c1 (stereo unspecified)	0%	-11%	?	-3	-8%	-4%
COC(=O)c1c(NC(=O)c2ccc(Br)o2)sc(C)c1C	13%	-15%	50µM*	-5	0%	?
CCN(CC)c1ccc(NC(=O)CCS(=O)(=O)c2cccc3nsnc23)c(C)c1	-17%	0%	40µM*	0	-3%	-18%
COc1ccc(/C=C2\SC(=S)N(CC(=O)N3CCN(C)CC3)C2=O)cc1	5%	-2%	-22%	1	0%	-4%
COc1cc(OC)cc(Oc2ccc(S(=O)(=O)N3CCCCC3)cc2[N+](=O)[O-])c1	11%	12%	79µM*	-2	0%	3%
O=C(O)CCCn1cc(NC(=O)c2cc(F)c(F)cc2Cl)cn1	?	-8%	/	-4	1%	8.4µM*
Cc1cc(C(=O)N/N=C/c2ccccn2)n[nH]1	2%	40µM*	9%	0	2%	6%
CC(C)=NOC[C@@H](O)COCc1ccco1	/	2%	/	/	/	/
Cc1cccc(NC(=O)CCS(=O)(=O)c2ccc3c(c2)n(C)c(=O)c(=O)n3C)c1C	0%	/	45%[59 µM]	/	/	/
CN1CCc2c(sc(/N=C/c3c[nH]c4ccccc34)c2C(N)=O)C1	8%	?	45µM*	0	-2%	-9%
Cc1[nH][nH]c(=O)c1C(c1ccc(-c2ccc(Cl)c(C(=O)O)c2)o1)c1c(C)[nH][nH]c1=O	40µM*	-72%	3.2µM*	-1	-6%	?
CC(=O)NC1=C(N(C)C2CCS(=O)(=O)C2)C(=O)c2ccccc2C1=O (stereo unspecified)	-21%	-9%	7.9µM*	-5	-4%	-8%
O=C(Cn1ncc2c1-c1ccccc1OC2)N1CCN(Cc2ccc3c(c2)OCO3)CC1	-19%	3%	16µM*	-3	3%	-13%
